Experimental data published in the supplement of paper PMC10646978.
± gives the standard deviation.

Assays:
Settings in all cases: modulator concentration 10 µM
[1] = system: RAW-Dual (murine macrophage reporter line); assay: NF-kB reporter (SEAP) activity fold change vs agonist alone; higher = enhanced NF-kB activity
Outline: (§1)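 RAW-Dual murine macrophage reporter cells were plated at 50 000 per well in 384-well plates, pin-transferred compound to 10 μM final, and pre-incubated for 1 hour at 37 °C before a PRR agonist was added and the cells incubated overnight. NF-κB activity was read from supernatant SEAP with QUANTI-Blue at 620 nm absorbance, and IRF activity from Lucia luciferase with QUANTI-Luc by luminescence. Each signal was expressed as fold change by dividing by the mean agonist-only control on the same plate. Two replicate plates were averaged, with errors obtained by propagation.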

[2] = system: RAW-Dual (murine macrophage reporter line); assay: IRF reporter (Lucia luciferase) activity fold change vs agonist alone; higher = enhanced IRF activity
Outline: as §1

[3] = system: RAW-Dual (murine macrophage reporter line); assay: viability score (confluency relative to resting cells, overnight) (fraction); higher = more viable, active = viable (0.7 or more)
Outline: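 Two confluency masks, generated with IncuCyte software over all imaged wells, were applied to IncuCyte images of RAW-Dual macrophages. The cells, in 384-well plates, had been exposed overnight to 10 μM final compound. The viability score is confluency as a fraction of resting cells, and a compound met the cutoff only with both masks above 70% of resting cells.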

[4] = agonist: CpG ODN 1826 0.5 ug/mL

SMILES	NF-kB reporter [1, 4]	NF-kB reporter ([1]; agonist: LPS 0.1 ug/mL)	NF-kB reporter ([1]; agonist: MPLA […])	IRF reporter ([2]; agonist: 3'3'-cGAMP 10 ug/mL)	IRF reporter ([2]; agonist: LPS 0.1 ug/mL)	IRF reporter ([2]; agonist: MPLA […])	viability score [3]
Cc1ccc(-c2nn(-c3ccccc3)cc2C=C2C(=O)NC(=S)NC2=O)o1	1.03 ± 0.3	1.01 ± 0.11	0.898 ± 0.071	0.968 ± 0.057	1.27 ± 0.2	1.25 ± 0.13	1 (active)
CC12CCC3C(CC=C4CC(O)CCC43C)C1CC(=Cc1cccc(F)c1)C2=O (centres undefined)	0.722 ± 0.046	1 ± 0.061	1.05 ± 0.083	0.907 ± 0.03	1.61 ± 0.13	1.31 ± 0.12	0.933 (active)
CC(C)=CCOc1c2occc2cc2ccc(=O)oc12	1.13 ± 0.27	0.823 ± 0.064	0.957 ± 0.088	1.09 ± 0.047	1.47 ± 0.17	1.58 ± 0.21	0.95 (active)
CCNc1nc(Cl)nc(NC(C)C)n1	1.25 ± 0.097	0.873 ± 0.082	1.01 ± 0.094	1.01 ± 0.032	1.33 ± 0.21	1.49 ± 0.25	1.03 (active)
Cc1noc(C)c1CC(=O)N1CCCSCC1CN1CCCC1 (centres undefined)	0.943 ± 0.093	1.03 ± 0.083	0.906 ± 0.04	1.1 ± 0.065	1.09 ± 0.11	0.972 ± 0.14	1 (active)
CCC1(C)CC(=O)NC(=O)C1	0.907 ± 0.15	0.842 ± 0.14	0.941 ± 0.054	0.899 ± 0.073	1.02 ± 0.11	1.11 ± 0.16	0.985 (active)
Cc1ccc(-c2nn(-c3ccccc3)cc2C=C2C(=O)NC(=O)NC2=O)o1	1 ± 0.094	1.07 ± 0.066	1 ± 0.08	1.01 ± 0.037	1.42 ± 0.23	1.16 ± 0.072	1.01 (active)
COc1ccc2c(c1O)-c1c(OC)c(OC)cc3c1C(C2)N(C)CC3 (centres undefined)	0.618 ± 0.051	0.905 ± 0.088	1.1 ± 0.1	0.903 ± 0.046	1.29 ± 0.14	1.45 ± 0.17	1.04 (active)
CCC1(C)CC(CCNCc2ccccc2)(c2ccc(C)cc2)CCO1 (centres undefined)	0.701 ± 0.29	1.15 ± 0.099	1.19 ± 0.18	0.57 ± 0.018	1.38 ± 0.14	1.76 ± 0.31	0.547 (inactive)
CC(=O)CC(c1ccccc1)c1c(OC(C)=O)c2ccccc2oc1=O (centres undefined)	0.865 ± 0.059	0.925 ± 0.11	0.779 ± 0.1	0.908 ± 0.03	1.3 ± 0.1	1.14 ± 0.19	1 (active)
CC12CCC3C(CCC4CC(O)CCC43C)C1CCC2O (centres undefined)	1.23 ± 0.29	0.968 ± 0.059	2.43 ± 1.5	0.891 ± 0.037	1.13 ± 0.18	1.21 ± 0.14	0.963 (active)
Cc1c(NC=C2C(=O)NC(=O)NC2=O)c(=O)n(-c2ccccc2)n1C	0.967 ± 0.077	1.08 ± 0.074	0.957 ± 0.06	1.01 ± 0.029	1.45 ± 0.2	1.08 ± 0.069	1.02 (active)
CN1C(=O)NC(=O)C(=Cc2ccc([N+](=O)[O-])o2)C1=O	0.875 ± 0.069	1.06 ± 0.083	1 ± 0.12	0.92 ± 0.066	1.24 ± 0.14	0.961 ± 0.061	1.02 (active)
CCOc1cc(C=C2N=C(c3cccc(C)c3)OC2=O)ccc1OC(=O)Cc1ccccc1	0.858 ± 0.069	0.959 ± 0.081	0.914 ± 0.057	0.8 ± 0.024	1.19 ± 0.1	0.964 ± 0.12	1.01 (active)
Cl.N=C(N)NN	0.983 ± 0.15	1.02 ± 0.29	0.917 ± 0.064	0.892 ± 0.034	1.38 ± 0.27	1.25 ± 0.21	0.997 (active)
Cc1ccc(C)c2sc(N3CCN(C)CC3)nc12.Cl	0.743 ± 0.18	1.02 ± 0.18	1.07 ± 0.071	0.92 ± 0.032	1.04 ± 0.14	1.19 ± 0.22	0.976 (active)
Cl.Clc1ccc(C(OCCN2CCCCC2)c2ccccc2)cc1 (centres undefined)	0.656 ± 0.26	0.756 ± 0.051	0.721 ± 0.049	0.543 ± 0.023	1.25 ± 0.15	1.24 ± 0.14	0.652 (inactive)
COc1cc(C2c3cc4c(cc3C(O)C3COC(=O)C23)OCO4)cc(OC)c1OC (centres undefined)	1.37 ± 0.41	0.807 ± 0.077	1.08 ± 0.1	0.688 ± 0.021	1.19 ± 0.17	1.51 ± 0.22	0.967 (active)
CC(=O)C1CCC2C3CCC4CC(O)CCC4(C)C3CCC12C (centres undefined)	1.17 ± 0.28	1.16 ± 0.097	1.02 ± 0.079	0.858 ± 0.034	1.2 ± 0.19	1.38 ± 0.13	0.985 (active)
ClC(Cl)=C(c1ccc(Cl)cc1)c1ccc(Cl)cc1	1.14 ± 0.36	1.03 ± 0.068	1.07 ± 0.11	0.961 ± 0.055	1.12 ± 0.12	1.25 ± 0.12	0.714 (active)
O=C(O)c1nn(Cc2ccc(Cl)cc2Cl)c2ccccc12	0.833 ± 0.12	0.959 ± 0.14	0.943 ± 0.055	0.926 ± 0.033	1.04 ± 0.25	1.06 ± 0.18	1 (active)
NNC(=O)c1ccccc1	1.06 ± 0.088	1.05 ± 0.082	1.02 ± 0.022	0.929 ± 0.086	0.914 ± 0.15	0.931 ± 0.12	1 (active)
COc1cc(CNCCc2ccc(OC)c(OC)c2)cc(OC)c1	0.973 ± 0.078	0.959 ± 0.14	0.989 ± 0.093	1.02 ± 0.032	1.22 ± 0.13	1.45 ± 0.18	1.02 (active)
COc1cc(CNCCc2c[nH]c3ccccc23)cc(OC)c1O	0.642 ± 0.052	0.811 ± 0.12	1.04 ± 0.096	0.93 ± 0.043	1.44 ± 0.11	1.56 ± 0.15	1 (active)
COc1cc([C@@H]2c3cc4c(cc3[C@H](O)[C@H]3COC(=O)[C@H]23)OCO4)cc(OC)c1OC [Prestw-782]	2.45 ± 0.14	1.61 ± 0.098	2.69 ± 0.16	0.0908 ± 0.0036	1.48 ± 0.1	1.6 ± 0.31	0.721 (active)
CCCCCC(=O)NC(Oc1ccc([N+](=O)[O-])cc1)C(Cl)(Cl)Cl (centres undefined)	0.988 ± 0.091	1.08 ± 0.07	1 ± 0.035	0.896 ± 0.22	1.06 ± 0.085	1.03 ± 0.069	1 (active)
CC(C)c1ccc2c(c1O)CCC1C3=C(CCC21C)C(=O)OC3 (centres undefined)	0.921 ± 0.072	0.815 ± 0.11	0.986 ± 0.093	0.939 ± 0.029	1.11 ± 0.19	1.23 ± 0.26	1.03 (active)
